Active and inactive are the calls of the source. Rule for the calls: active = hit-call score of the fitted dose curve at least 0.9, where 1 is the maximum; inactive = score below 0.9.
Tests used:
Conditions in all cases: mRNA level, 48 h; actives raise or lower the signal
CYP4A11 (gene 1579) = experiment: LTEA_HepaRG_CYP4A11: Life Technologies and Expression Analysis (LTEA) Assay for CYP4A11 using HepaRG (AID 2283486)
Summary of the method: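 Human hepatic HepaRG cultures receive duplicate 48 h exposures across a concentration-response series topping at 100 uM. Expression changes in CYP4A11 are measured by qRT-PCR relative to DMSO controls.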

[1] = read-out: Cytochrome P450 3A4 (Homo sapiens) (UniProt P08684); experiment: LTEA_HepaRG_CYP3A4: Life Technologies and Expression Analysis (LTEA) Assay for CYP3A4 using HepaRG (AID 2283487)
Summary of the method: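 In a human hepatic line (HepaRG), duplicate wells were treated 48 h with up to 100 uM chemical in half-log dilutions. Endpoint: CYP3A4 mRNA induction or loss relative to 0.5% DMSO vehicle, by qRT-PCR.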

[2] = read-out: DNA damage-inducible transcript 3 (DDIT3), DDIT3 (gene 1649); experiment: LTEA_HepaRG_DDIT3: Life Technologies and Expression Analysis (LTEA) Assay for DNA damage-inducible transcript 3 (DDIT3) using HepaRG (AID 2283488)
Summary of the method: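 Cells are human HepaRG liver cells treated for 48 h with eight half-log concentrations up to 100 uM in 0.5% DMSO. Transcript levels come from qRT-PCR normalized to three housekeeping genes, with activity fitted in both directions relative to vehicle.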

[3] = read-out: Pro-epidermal growth factor (Homo sapiens) (UniProt P01133); experiment: LTEA_HepaRG_EGF: Life Technologies and Expression Analysis (LTEA) Assay for Epidermal growth factor (EGF) using HepaRG (AID 2283489)
Summary of the method: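 Concentration-response mRNA assay: HepaRG cells dosed 48 h (max 100 uM, 0.5% DMSO), EGF measured by qRT-PCR and normalized to ACTB/GAPDH/POLR2A.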

[4] = read-out: Early growth response protein 1 (EGR1) transcription factor, EGR1 (gene 1958); experiment: LTEA_HepaRG_EGR1: Life Technologies and Expression Analysis (LTEA) Assay for Early growth response protein 1 (EGR1) transcription factor using HepaRG (AID 2283490)
Summary of the method: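 HepaRG, 48 h exposure, 8-pt half-log series from 100 uM, 0.5% DMSO vehicle; EGR1 transcript by TaqMan qRT-PCR (Fluidigm array), housekeeping-normalized; bidirectional fit relative to DMSO baseline.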

[5] = read-out: Ezrin (EZR), EZR (gene 7430); experiment: LTEA_HepaRG_EZR: Life Technologies and Expression Analysis (LTEA) Assay for Ezrin (EZR) using HepaRG (AID 2283491)
Summary of the method: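 Gain or loss of EZR mRNA is scored relative to 0.5% DMSO in human HepaRG cultures treated 48 h with test chemicals in duplicate, eight half-log concentrations from 100 uM.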

[6] = read-out: Cytochrome P450 3A7 (Homo sapiens) (UniProt P24462); experiment: LTEA_HepaRG_CYP3A7: Life Technologies and Expression Analysis (LTEA) Assay for CYP3A7 using HepaRG (AID 2283492)
Summary of the method: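 qRT-PCR of CYP3A7 in HepaRG lysates after 48 h treatment; concentration-response (8 points, max 100 uM) analysed bidirectionally relative to 0.5% DMSO controls.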

CYP3A5 (gene 1577) = experiment: LTEA_HepaRG_CYP3A5: Life Technologies and Expression Analysis (LTEA) Assay for CYP3A5 using HepaRG (AID 2283493)
Summary of the method: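 Human HepaRG hepatic cells receive 48 h chemical treatment at eight concentrations (half-log steps from 100 uM) in 0.5% DMSO. Expression of CYP3A5 is quantified by Fluidigm qRT-PCR and normalized to three reference genes.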

[7] = read-out: Cytochrome P450 4A22 (Homo sapiens) (UniProt Q5TCH4); experiment: LTEA_HepaRG_CYP4A22: Life Technologies and Expression Analysis (LTEA) Assay for Cytochrome P450 4A22 (CYP4A22) using HepaRG (AID 2283495)
Summary of the method: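 Concentration-response (8 points, max 100 uM, 0.5% DMSO) in human HepaRG liver cells after 48 h exposure. CYP4A22 mRNA by TaqMan qRT-PCR with housekeeping-gene normalization.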

[8] = read-out: Cytochrome P450 7A1 (Homo sapiens) (UniProt P22680); experiment: LTEA_HepaRG_CYP7A1: Life Technologies and Expression Analysis (LTEA) Assay for Cytochrome P450 7A1 (CYP7A1) using HepaRG (AID 2283496)
Summary of the method: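 HepaRG, 48 h exposure, 8-pt half-log series from 100 uM, 0.5% DMSO vehicle, duplicates. Readout: TaqMan qRT-PCR mRNA vs three housekeeping genes; bidirectional curve fit against DMSO baseline.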

[9] = read-out: Glutathione S-Transferase (GSTA2), GSTA2 (gene 2939); experiment: LTEA_HepaRG_GSTA2: Life Technologies and Expression Analysis (LTEA) Assay for Glutathione S-Transferase (GSTA2) using HepaRG (AID 2283497)
Summary of the method: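 qRT-PCR readout of GSTA2 transcript, normalized to three housekeeping genes, fitted bidirectionally against 0.5% DMSO baseline. Differentiated HepaRG cells received compound for 48 h at 8 concentrations (top 100 uM, half-log steps).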

[10] = read-out: Glutamate-cysteine ligase catalytic (GCLC), GCLC (gene 2729); experiment: LTEA_HepaRG_GCLC: Life Technologies and Expression Analysis (LTEA) Assay for Glutamate-cysteine ligase catalytic (GCLC) using HepaRG (AID 2283498)
Summary of the method: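 HepaRG, 48 h exposure, 8-pt half-log series from 100 uM, 0.5% DMSO vehicle; TaqMan qRT-PCR for GCLC mRNA, housekeeping-normalized; bidirectional curve fit vs DMSO baseline.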

[11] = read-out: growth arrest and DNA damage 45 (GADD45G), GADD45G (gene 10912); experiment: LTEA_HepaRG_GADD45G: Life Technologies and Expression Analysis (LTEA) Assay for growth arrest and DNA damage 45 (GADD45G) using HepaRG (AID 2283499)
Summary of the method: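 Concentration-response in HepaRG: 48 h dosing, 0.5% DMSO, highest level 100 uM. GADD45G expression by qRT-PCR, normalised to endogenous controls; bidirectional fit to DMSO.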

[12] = read-out: Glutamate-cysteine ligase regulatory (GCLM), GCLM (gene 2730); experiment: LTEA_HepaRG_GCLM: Life Technologies and Expression Analysis (LTEA) Assay for Glutamate-cysteine ligase regulatory (GCLM) using HepaRG (AID 2283500)
Summary of the method: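 Endpoint is GCLM transcript level by qRT-PCR, normalized to three housekeeping genes, after 48 h chemical exposure of human HepaRG cells (0.5% DMSO vehicle, top 100 uM, half-log dilutions). Fitting was bidirectional relative to DMSO.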

[13] = read-out: Glutathione S-transferase M3 (GSTM3), GSTM3 (gene 2947); experiment: LTEA_HepaRG_GSTM3: Life Technologies and Expression Analysis (LTEA) Assay for Glutathione S-transferase M3 (GSTM3) using HepaRG (AID 2283501)
Summary of the method: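 Expression of GSTM3 is determined by qRT-PCR in human liver HepaRG cells treated 48 h with an 8-point half-log range from 100 uM in 0.5% DMSO.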

[14] = read-out: Heat shock 70 kDa protein 1 (HSPA1A), gene 3303; experiment: LTEA_HepaRG_HSPA1A: Life Technologies and Expression Analysis (LTEA) Assay for Heat shock 70 kDa protein 1 (HSPA1A) using HepaRG (AID 2283502)
Summary of the method: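 Cells were plated and cultured for 48 h, then switched to serum-free induction medium. Chemicals were added at eight half-log concentrations up to 100 uM for 48 h. RNA was then isolated and HSPA1A measured by qRT-PCR with bidirectional curve fitting against DMSO.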

[15] = read-out: 3-Hydroxy-3-Methylglutaryl-CoA Synthase 2 (HMGCS2), HMGCS2 (gene 3158); experiment: LTEA_HepaRG_HMGCS2: Life Technologies and Expression Analysis (LTEA) Assay for 3-Hydroxy-3-Methylglutaryl-CoA Synthase 2 (HMGCS2) using HepaRG (AID 2283504)
Summary of the method: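 This steatosis marker was read as HMGCS2 mRNA change in HepaRG cells treated 48 h with up to 100 uM chemical. Normalisation used housekeeping genes; activity in either direction was fitted relative to 0.5% DMSO vehicle.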

HGF (gene 3082) = experiment: LTEA_HepaRG_HGF: Life Technologies and Expression Analysis (LTEA) Assay for Hepatocyte Growth Facto (HGF) using HepaRG (AID 2283505)
Summary of the method: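 Using HepaRG monolayers kept in 0.5% DMSO, chemicals were tested in duplicate over eight half-log concentrations from 100 uM for 48 h. Endpoint: HGF mRNA change relative to DMSO, normalized to ACTB/GAPDH/POLR2A.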

[16] = read-out: Insulin Like Growth Factor 1 (IGF1), IGF1 (gene 3479); experiment: LTEA_HepaRG_IGF1: Life Technologies and Expression Analysis (LTEA) Assay for Insulin Like Growth Factor 1 (IGF1) using HepaRG (AID 2283506)
Summary of the method: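 Cells are thawed, plated and cultured 48 h, then exposed in duplicate to chemical (highest 100 uM, half-log steps, 0.5% DMSO) for another 48 h. Total RNA is analysed by Fluidigm qRT-PCR for IGF1 expression relative to vehicle.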

[17] = read-out: Intercellular Adhesion Molecule 1 (ICAM1), ICAM1 (gene 3383); experiment: LTEA_HepaRG_ICAM1: Life Technologies and Expression Analysis (LTEA) Assay for Intercellular Adhesion Molecule 1 (ICAM1) using HepaRG (AID 2283507)
Summary of the method: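 Using the human liver line HepaRG, compounds are tested in duplicate over 48 h at concentrations up to 100 uM. Expression is determined by TaqMan qRT-PCR, normalized to endogenous controls, and analysed relative to 0.5% DMSO vehicle.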

Measured: outcome

Chain of Cytochrome P450 3A4 (Homo sapiens) (P08684 whole entry, looked up): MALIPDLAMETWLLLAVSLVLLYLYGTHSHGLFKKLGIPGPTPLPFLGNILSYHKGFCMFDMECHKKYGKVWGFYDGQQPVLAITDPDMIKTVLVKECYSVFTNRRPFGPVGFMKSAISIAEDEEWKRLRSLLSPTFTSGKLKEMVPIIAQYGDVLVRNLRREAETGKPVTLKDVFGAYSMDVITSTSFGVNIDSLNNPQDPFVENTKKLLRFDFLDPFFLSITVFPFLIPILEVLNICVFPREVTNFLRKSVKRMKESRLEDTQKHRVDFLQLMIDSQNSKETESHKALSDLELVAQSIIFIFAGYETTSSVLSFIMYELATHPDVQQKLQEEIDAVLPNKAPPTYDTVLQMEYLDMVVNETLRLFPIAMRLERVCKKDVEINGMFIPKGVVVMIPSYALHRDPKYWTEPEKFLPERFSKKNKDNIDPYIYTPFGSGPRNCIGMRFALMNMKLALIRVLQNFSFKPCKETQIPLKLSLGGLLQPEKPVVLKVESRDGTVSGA
Chain of Cytochrome P450 3A7 (Homo sapiens) (P24462 whole entry, looked up): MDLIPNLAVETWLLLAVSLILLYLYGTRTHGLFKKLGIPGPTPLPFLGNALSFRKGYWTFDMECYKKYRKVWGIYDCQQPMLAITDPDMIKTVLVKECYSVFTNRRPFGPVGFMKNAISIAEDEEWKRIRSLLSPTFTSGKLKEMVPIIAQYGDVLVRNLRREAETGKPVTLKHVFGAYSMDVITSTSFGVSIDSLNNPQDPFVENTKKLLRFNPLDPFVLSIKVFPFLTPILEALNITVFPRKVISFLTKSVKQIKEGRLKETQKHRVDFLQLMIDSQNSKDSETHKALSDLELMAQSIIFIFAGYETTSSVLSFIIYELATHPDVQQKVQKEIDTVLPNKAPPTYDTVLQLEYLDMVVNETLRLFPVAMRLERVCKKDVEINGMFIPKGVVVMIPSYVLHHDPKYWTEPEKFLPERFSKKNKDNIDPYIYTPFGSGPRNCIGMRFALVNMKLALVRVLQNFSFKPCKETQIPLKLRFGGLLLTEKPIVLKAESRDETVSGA

N#CCCCCC#N
inactive: all assays above

O=[N+]([O-])c1ccc(Cl)cc1
inactive: all assays above

O=C(CCl)c1ccccc1
inactive: all assays above
